Most compounds without a hit are left out; they make up all but 21% or so of the library.
NS1 inh: blocks influenza NS1 protein function; Potency, µM (highest dose often 46.1 µM), without a hit: at the top dose activity, positive = more growth; hit rate 0.4% among 270,000; further: potency means the concentration at half of the fitted maximal effect; actives are rising curves; nearly all actives have a fitted effect of over 50% in size
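S. cerevisiae expressing influenza A NS1, grown in glucose, washed, then diluted 1:100 into pH 6.0 -URA galactose medium with 23 nl compound. Growth recovery read as OD600; NS1-free strain serves as control.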
Pf growth 96h: P. falciparum growth inhibition at 96 hour, primary screen for plastid delayed-death inhibitors. P. falciparum luciferase reporter growth, 96 h. Potency, µM (series often up to 28.7 µM), for inactives: at the highest dose activity change, negative = inhibition, hits mostly inhibitors. hit rate 6.9% among 320,000. AID 504834; active means well fitted inhibition curve with a large enough effect; inconclusive means small, poorly fitted or top-dose-only effect, or another doubt; inactive means no such curve, though single readings can be large or run the other way; further: potency means the concentration at half of the fitted maximal effect; on the % scale 0 is the no-effect control and ±100 the full control effect
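Plates of compound plus infected erythrocytes (2% hematocrit, 0.05% parasitemia final) incubate 96 hours, 37 C, 5% CO2. Detection reagent added; reduced luminescence from the parasites' luciferase reporter flags inhibition.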
Pf growth 48h: inhibits P. falciparum growth in the first generation, 48 h | P. falciparum luciferase growth in erythrocytes, 48 h | Potency, µM (series often up to 28.7 µM), for inactives: at the highest dose activity change, negative = inhibition, hits mostly inhibitors | hit rate 5.9% among 310,000 | AID 504832; active means well fitted inhibition curve with a large enough effect; inconclusive means small, poorly fitted or top-dose-only effect, or another doubt; inactive means no such curve, though single readings can be large or run the other way; further: potency means the concentration at half of the fitted maximal effect; on the % scale 0 is the no-effect control and ±100 the full control effect
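Growth was read as firefly luciferase luminescence after a 48 h, 37 C, 5% CO2 exposure of compounds to reporter-bearing P. falciparum cultures (0.1% parasitemia, 2% hematocrit final) in Albumax-supplemented RPMI 1640.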
SARS PLpro yeast: inhibitors of SARS-CoV papain-like protease in yeast | Potency, µM (titrated, usually from 32.9 µM), without a hit: at the highest dose activity, positive = growth rescue, hits mostly activators | hit rate 0.19% among 330,000 | S. cerevisiae expressing SARS-CoV PLpro, growth rescue | AID 485353; further: potency means the concentration at half of the fitted maximal effect; 0% is about no effect; nearly all actives have a fitted effect of over 55% in size
Shiga inhibitor: inhibitors of Shiga toxin in Vero cells; Vero cells, Shiga toxin protein synthesis inhibition reporter; inhibition, % at 38.7 µM; hit rate 9.2% among 290,000; AID 2315; in the data active means inhibition mostly above about 28%, no sharp cut-off; inactive means mostly below about 43%; further: 0% is about no effect
Cycloheximide cs: counter-screen hit for Shiga toxin inhibitors, cycloheximide; cell reporter, cycloheximide protein synthesis inhibition counterscreen; max response, %; hit rate 12% among 300,000; AID 2314; in the data active means max response mostly above about 13%, no sharp cut-off; inactive means mostly below about 14%; further: read at 38.3 µM for the half of the compounds with a filed dose; 0% is about no effect
* marks the source's active call; other numbers are inactive results; ? = inconclusive; · = no result shown; ! = a repeat was not active; [ ] = dose if it differs, or a comment. Unless noted, the call rests on the fitted dose curve.

SMILES | NS1 inh | Pf growth 96h | Pf growth 48h | SARS PLpro yeast | Shiga inhibitor | Cycloheximide cs
O=C1C(Cl)=C(Nc2ccc3cn[nH]c3c2)C(=O)c2ccccc21 | -39% | 8.3µM* | 12µM* | -5% | -12 | -13
Fc1cccc(Nc2ncnc3sccc23)c1 | 8% | 57% | 44% | -3% | 27 | 9.8*
O=C(O)CCC(=O)Nc1nnc(C(F)(F)F)s1 | 3% | 18% | 5% | 12% | -2 | -3
COc1ccc(S(=O)(=O)N[C@@H](Cc2ccccc2)C(=O)N2CC[C@@]3(O)CCCC[C@H]3C2)cc1 | -13% | · | -21% | -3% | 4 | -5
Cc1cccc(CSc2ncc(CO)n2C)c1 | -1% | 21% | 31% | -26% | 17 | 20*
Cn1c(SCC(=O)c2ccc(F)cc2)nnc1-c1cccnc1 | · | ? | -4%[5.75 µM] | 1% | 25 | 10
CCOc1ncccc1C(=O)Nc1ccc(OC)c(S(=O)(=O)N2CCCCC2)c1 | -1% | -29% | -30% | 0% | -2 | 6
CCN(CC)c1ccc(C=Nc2ccc(N(C)C)cc2)c(O)c1 | -10% | ? | ? | -14% | 91* | 54*
COc1ccc(N2CCOCC2)c(NC(=O)c2cccs2)c1 | -16% | 7% | 32% | -3% | -4 | -1
Cc1ccc(C(=O)NCc2ccccc2)c(F)c1F | -3% | 18% | 13% | 0% | 65* | 14
CC(C)(C)c1ccc(CNc2ccc([N+](=O)[O-])cn2)cc1 | -4% | ? | 42% | -46% | 81* | 23*
Fc1ccc(-n2c(Cc3ccccc3)nnc2SCc2nc(-c3cccs3)no2)cc1 | -65% | -27% | 10µM* | -18% | -2 | 7
N#Cc1ncc(Cc2ccccc2)nc1C#N | -74% | ? | ? | ? | · | 12
O=C(CCNC(=O)OCc1ccccc1)NC1CCCCCC1 | -1% | -36% | ? | 8% | -9 | -2
Cc1ccc(-c2nc3ncccn3c2Nc2ccc3c(c2)OCCO3)o1 | -2% | ? | 5% | 0% | 70* | 27*
CC(C)=CCC1=C(OCC(=O)O)C(=O)c2ccccc2C1=O | -17% | 2.9µM* | 13µM* | -2% | 34 | 5
COC(=O)[C@@H](N)Cc1ccc(O)c(O)c1 | 0% | 9.5µM*! | ? | · | · | ·
CCCCS(=O)(=O)c1sc2nc3c(cc2c1N)CCCC3 | -15% | ? | -11% | -7% | 79 | 2
CCN(C(=O)CSc1nnnn1-c1ccccc1)C1CCS(=O)(=O)C1 (stereo not drawn) | · | 25% | 23% | 2% | 2 | -1
NC(Cc1ccccc1)=NCC(=O)O | 2% | · | · | · | · | ·
Cc1cc(C)nc(-n2nc(C)cc2NC(=O)CN2CCc3ccccc3C2)n1 | -43% | -11% | 4.1µM* | 1% | 64 | -5
COCCn1c(C)cc(C(=O)COC(=O)c2n[nH]c3ccccc23)c1C | -18% | 18% | 8% | ? | 31 | 11*
CN(C)c1ccc(C(C(=O)NCC2CCCO2)N(C(=O)c2snc(C(N)=O)c2N)c2ccc3c(c2)OCO3)cc1 (stereo not drawn) | -16% | ? | ? | -9% | -1 | -3
COc1ccc(C(=O)C(OC(=O)c2ccccc2Cl)c2ccccc2)cc1 (stereo not drawn) | 3% | ? | 71% | -4% | 83* | 28*
O=C(CCCN1C(=O)NC2(CCCC2)C1=O)Nc1ccc(Cl)c(S(=O)(=O)N2CCOCC2)c1 | · | ? | ? | 1% | · | ·
SMILES | NS1 inh | Pf growth 96h | Pf growth 48h | SARS PLpro yeast | Shiga inhibitor | Cycloheximide cs
On1nnc2ccc(C(F)(F)F)cc21 | · | ? | 0% | 5% | -7 | 5
C#CCOCCOCCOCCNc1nc(N2CCN(C(=O)CCCCCCCCCCNC(=O)Cn3cc(CCCCCN)nn3)CC2)nc(N2CCN(C(=O)CCCCCCCCCCNC(=O)Cn3cc(CCCCCN)nn3)CC2)n1 | · | 6.6µM* | 1.7µM* | ? | · | ·
COCCn1nnnc1C(c1cccs1)N1CCN(c2nc3ccccc3s2)CC1 (stereo not drawn) | -60% | ? | ? | -14% | -6 | -1
COc1ccc(C(=O)N/C(=C\c2ccco2)C(=O)NCc2cccnc2)cc1 | 25% | 1.2µM* | 33% | -5% | 32 | -1
CC(=NC1CCCCC1)C1=C(O)c2ccccc2C1=O | -61% | ? | · | -4% | 50 | 46*
CC1CCN(CCCNC(=O)c2ccc(N3CCCC3=O)cc2)CC1 | -3% | 26% | 21% | 0% | -12 | 1
COc1ccc(S(=O)(=O)N2CCN(c3ccccc3)CC2)cc1-c1noc(C)n1 | · | · | · | · | -9 | 6
O=S(=O)(N/N=C/c1ccc(N2CCOCC2)cc1)c1ccc(Br)cc1 | · | 12% | 3% | -3% | 48 | -2
Cc1cc(Cl)ccc1Nc1ncccc1C(N)=O | -78% | 195% | 208% | -40% | 69* | 69*
CC(C)N1CCN(Cc2ccsc2)CC1CCO (stereo not drawn) | 7% | 34% | 0% | 1% | 19 | -5
N#CCSc1ccc(-c2nc3ccccc3[nH]2)cn1 | -6% | ? | 66% | -3% | 44* | 29*
Cc1ccc(N/C=C/C(=O)c2ccccc2)cc1Br | 9% | 260% | 259% | -1% | · | 54*
Cc1ccc(C)c(N2CCN(C(=O)COc3cc(=O)n(C)c4ccccc34)CC2)c1 | -40% | -22% | ? | 14% | 6 | 16
O=C1ON=C(c2ccccc2)/C1=C/c1cccnc1 | · | -15% | 7% | 0% | -15 | 1
CCOC(=O)C1OC1C(=O)N[C@@H](CC(C)C)C(=O)NCCC(C)C (stereo partly drawn) | · | · | · | · | -2 | -5
N/C(=N\O)c1ccc([N+](=O)[O-])s1 | -2% | ? | ? | 0% | -10 | 8
O=C(N=C1c2ccccc2CN1c1ccc(F)c(Cl)c1)c1cccnc1Cl | -4% | ? | -66% | -16% | 77* | 70*
Cc1ccc(/C=C/C(=O)OCn2nnc3ccccc3c2=O)o1 | -8% | 16% | 18% | 0% | -5 | -1
O=C(/C=C\Nc1ccc(Cl)cn1)c1ccc(Br)cc1 | 0% | 8% | 108% | 0% | 36 | 14
Cc1cc(NS(=O)(=O)c2ccc(NC(=O)c3ccccc3F)cc2)no1 | · | · | · | -6% | · | ·
CCN(CC)c1ccc2c(C)c(-c3ccc(N)cc3)c(=O)oc2c1 | 22% | ? | ? | -9% | 34* | 27*
Cc1nnc(SCC(=O)NC2CCCCC2C)s1 (stereo not drawn) | 1% | ? | 11% | 1% | 14 | -2
COC(=O)c1c(C)[nH]c(O)c1C=Nc1ccc(C(C)C)cc1 | -35% | 38% | -23% | -25% | 39* | 22*
O=C(NN1CCOCC1)c1ccc(Cl)cc1[N+](=O)[O-] | 14% | ? | 5% | -1% | 18 | -1
C=CCn1c(SCC(=O)Nc2ccc(NC(=O)c3ccco3)c(OC)c2)nnc1-c1ccncc1 | ? | ? | 13µM* | -3% | -11 | -1
COC(=O)C1CCN(C(=O)c2oc3c(Cl)cc(C)cc3c2C)CC1 | -36% | 8% | 101% | -11% | 76* | 47*

Compound activity (PubChem BioAssay)
